Screening results deposited in PubChem by National Center for Advancing Translational Sciences (NCATS).
Sampled rows, rich in hits. Any-hit rate of the full collection: about 3%.
TRb-SRC2 inh – disrupts binding of human TR beta to SRC2 | P10828 | TRbeta-SRC2 peptide binding, fluorescence polarization; receptor liganded with 1 µM T3 | Potency, µM (doses to about 106 µM), for inactives: at the highest dose activity change, negative = inhibition, hits mostly inhibitors | 0.065% of 280,000 active;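 also: plate controls were bound peptide for no effect and peptide without receptor for full effect; nearly all actives have a fitted effect of over 50% in size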
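Human TRb LBD (0.6 uM) plus Texas Red-labeled SRC2 peptide (20 nM), 1uM T3, 5% DMSO, 5 hr at ambient temperature. Decreased polarization (555/632 nm) flags inhibition; data normalized to free and bound peptide controls.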
TR SRC2 fluor cs – Texas Red fluorescence interference in TRb-SRC2 counter-screen; 0.29% of 280,000 active; TRb/SRC2 Texas Red total fluorescence interference; Potency, µM (doses to about 106 µM), for the others: top-dose fluorescence change, negative = quenching; active = well fitted curve in either direction with a large enough effect; inconclusive = small, poorly fitted or top-dose-only effect
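Human TRβ ligand-binding domain (0.6 uM) and Texas Red SRC2 peptide (20 nM) in Tris buffer with 1 uM T3 and 5% DMSO were incubated with pinned compound for 5 hr at ambient temperature. Total fluorescence was computed as S + 2P (555/632 nm).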
Tau fibril ThT – blocks human tau fibril formation measured by thioflavin T | P10636 | 2.1% of 270,000 active | recombinant tau K18 P301L, heparin-induced fibrillization, ThT fluorescence | Potency, µM (highest dose often 57.4 µM), for inactives: at the highest dose activity, negative = inhibition, hits mostly inhibitors; also: nearly all actives have a fitted effect of over 55% in size
Target sequence (P10636 561-689 P618L limits assumed): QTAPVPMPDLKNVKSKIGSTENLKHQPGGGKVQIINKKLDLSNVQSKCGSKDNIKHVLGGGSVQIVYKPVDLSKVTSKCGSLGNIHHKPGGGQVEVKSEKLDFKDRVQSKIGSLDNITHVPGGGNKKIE
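Recombinant human tau K18 fragment […] carrying P301L, 15 uM unlabeled plus 0.24 uM Alexa 594-labeled, was fibrillized with 20 uM heparin in 100 mM sodium acetate pH 7 for 6 hr at 37 C; 30 uM ThT fluorescence read after 1 hr.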
Tau fluor cs – counter-screen for tau fibril formation inhibitors. tau K18 P301L Alexa594 fluorescence, heparin fibrillization. 0.93% of 280,000 active. Potency, µM (series often up to 57.7 µM), inactives show at the highest dose activity change, negative = decrease; also: nearly all actives have a fitted effect of over 55% in size
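Human tau K18 P301L (15 uM unlabeled, 0.24 uM Alexa 594-labeled) in 100 mM sodium acetate pH 7 with 20 uM heparin, 6 hr at 37 C. ThT 30 uM added, 1 hr ambient; Alexa 594 FP and total fluorescence read at 555/632 nm.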
Tau FP inhib – tau fibrillization inhibition (FP); P10636; K18 P301L tau heparin fibrillization, Alexa594 FP, 6 h; Potency, µM (highest dose often 57.7 µM), inactives show top-dose activity, negative = inhibition, most hits filed as inhibitors; 0.39% of 280,000 active; AID 1468; also: nearly all actives have a fitted effect of over 55% in size
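Compound effects on tau fibrillization are measured by Alexa 594 fluorescence polarization (ex 555, em 632 nm). K18 P301L tau is used at 15 uM with 0.24 uM labeled tracer, and 20 uM heparin induces aggregation over 6 hr at 37 C.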
The depositor's hits bear a star; ? = inconclusive; . = not tested or not shown; [ ] = another dose, or the depositor's remark. Unless noted, calls follow the shape of the dose curve; as a rule, active = well fitted curve in the direction sought with a large enough effect; inconclusive = small, poorly fitted or top-dose-only effect, or another doubt; inactive = no such curve, though single readings can be large; an effect the other way counts as inactive or inconclusive. Unless noted, % is scaled to controls: 0 for no effect and ±100 for the full control effect; potency is read from the fitted curve at half-maximal effect.

SMILES | TRb-SRC2 inh | TR SRC2 fluor cs | Tau fibril ThT | Tau fluor cs | Tau FP inhib
COc1ccc(CCn2c(N)c(C(=O)NCc3ccco3)c3nc4ccccc4nc32)cc1OC | ? | -8% | 18µM* | ? | 32µM*
COc1ccc(OC)c(NC(=O)c2nc(S(=O)(=O)Cc3ccc(F)cc3)ncc2Cl)c1 | -6% | -3% | 13µM* | ? | 1%
COC(=O)c1ccccc1NC(=O)/C=C/c1ccco1 | ? | 3.2µM*[quencher] | 1% | -4% | 4%
CCOC(=O)c1scc(-c2ccccc2)c1S(=O)(=O)Nc1ccc(N(C)C)cc1 | -7% | -2% | ? | ? | -1%
NC(=O)c1c(N)sc2c1CCCCC2 | -5% | 5% | ? | -11% | ?
O=C(N=Nc1c(O)[nH]c2ccccc12)c1cccs1 | 1% | -15% | 10µM* | -26% | -14%
Cn1c(=O)[nH]c(=O)n(C2CCCCC2)c1=O | -3%[201 µM] | 0%[201 µM] | . | . | .
CCOC(=O)C1(N(CC)CC)Sc2cc(C)ccc2NC1=O (stereo unspecified) | 3% | -3% | -5% | -17% | -5%
COc1ccc(C(=O)/C=C/Nc2ccc([N+](=O)[O-])cc2)cc1 | 2% | -7% | ? | -11% | -2%
N#C/C(=C\C1=C(N2CCOCC2)C(=C\c2ccc(Cl)cc2)/CC1)C(=O)Nc1ccccc1F | 40µM* | 50µM*[fluorescent] | ? | 18% | ?
CC(C)CNC(=O)C1=CC(c2ccc3c(c2)OCO3)=NS(=O)(=O)N1C | -5% | 0% | -2% | -10% | -9%
O=C1/C(=C/c2ccco2)SC(=S)N1c1cccnc1 | -4% | -13% | 16µM* | ? | ?
Cc1cc(C)c2c(c1)/C(=N\N=c1\sc3ccccc3n1C)C(=O)N2 | 2% | -2% | 4.5µM* | -7% | 6%
Clc1ccc(-c2cnn3c(-c4ccncc4)ccnc23)cc1 | 5% | -1% | 2.5µM* | 1% | 2%
CCN(CC)c1ccc(C(=O)Nc2ccc3nc(N(CC)CC)cc(C)c3c2)cc1 | -2% | -2% | 3.5µM* | 14µM*[quencher] | 12%
O=C(O)c1ccc(N/N=C/C=C/c2ccccc2[N+](=O)[O-])cc1 | -14% | -3% | 13µM* | -26% | 12%
CCc1ccc(CN(C(=O)Nc2cccc(Cl)c2)c2ccccn2)cc1 | -11% | 355µM*[quencher] | -4% | ? | ?
COc1ccc(NC(=O)Cn2c(=O)n(Cc3ccco3)c(=O)c3sc4ccccc4c32)cc1Cl | 3% | -2% | 16% | -20% | ?
CCOc1ccc(C2=Cc3cc(OC)c(OC)cc3C(=C(Cl)Cl)O2)cc1 | 28µM* | -19% | 18µM* | ? | ?
CCn1c(CSc2nnc3ccccn23)nc2cc(C(=O)O)ccc21 | 7.9µM* | 40µM*[fluorescent] | -6% | 18% | 0%
CCCCCOc1ccc(CSCCNC(=S)Nc2ccccc2)cc1 | 0% | 1% | -13% | ? | 13µM*
CCCNC(=O)c1ccc(-n2c(-c3ccccc3)cc3c2CCCCC3)cc1 | 4% | 5% | 5% | ? | ?
Cc1ccc(C)c(N2CCN(C(=O)C(C)n3c(C)c4cnn(-c5ccccc5)c(=O)c4c3C)CC2)c1 (stereo unspecified) | -8% | -1% | -14% | -15% | 0%
Cc1ccccc1-c1ccnc2[nH]n(-c3ccccc3)c(=O)c12 | 4% | 2% | ? | -22% | -5%
COc1cc(C(=O)NCc2ccc3c(c2)CCN3C(=O)c2ccc(Cl)cc2)cc(OC)c1OC | -2% | 0% | ? | -26% | 5%
CC(=O)Nc1ccc(Nc2cc(C(C)C)nc3c(-c4ccccc4)c(C)nn23)cc1 | -9% | -5% | ? | 13µM*[quencher] | ?
COc1cc2cccc(OC)c(=O)c2c(O)c1OC | 10% | -2% | ? | -3% | 7%
